Columns and labels:
Assay in all cases: protein domain microarray probed with biotinylated miRNA; Domain array: 20 mM Tris-HCl pH 7.4, 200 mM KCl, 0.2 mM EDTA, 0.05% NP40, 2 ug/ul heparin, overnight 4 C. ORF array: PBS pH 7.0 with RNase inhibitor, 100 ng RNA; high values mean tight binding
Settings in all cases: ssRNA
CELF2(1-2) = CELF2(1-2) (Homo sapiens, UniProt O95319)
CELF4(1-2) = CELF4(1-2) (Homo sapiens, UniProt Q9BZC1)
BOLL = target: T1, BOLL (Homo sapiens, UniProt Q8N9W6)
T1 sequence: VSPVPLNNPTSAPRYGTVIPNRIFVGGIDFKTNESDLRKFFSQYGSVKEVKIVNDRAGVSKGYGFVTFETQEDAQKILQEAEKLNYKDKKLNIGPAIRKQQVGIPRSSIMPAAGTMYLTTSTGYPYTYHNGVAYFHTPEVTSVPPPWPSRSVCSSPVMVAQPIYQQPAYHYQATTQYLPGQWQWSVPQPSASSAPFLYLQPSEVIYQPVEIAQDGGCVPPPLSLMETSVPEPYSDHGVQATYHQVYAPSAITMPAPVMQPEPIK

CELF1(1-2) = CELF1(1-2) (Homo sapiens, UniProt Q92879)
CELF2(3) = CELF2(3) (Homo sapiens, UniProt O95319)
CELF1(3) = CELF1(3) (Homo sapiens, UniProt Q92879)
A2BP1 = target: T2, A2BP1 (Homo sapiens, UniProt Q9NWB1)
T2 sequence: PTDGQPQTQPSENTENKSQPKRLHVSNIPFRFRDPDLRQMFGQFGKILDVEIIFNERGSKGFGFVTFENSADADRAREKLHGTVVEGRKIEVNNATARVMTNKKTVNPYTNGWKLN

G3BP-2 = target: T3, G3BP-2 (Homo sapiens, UniProt Q9UN86)
T3 sequence: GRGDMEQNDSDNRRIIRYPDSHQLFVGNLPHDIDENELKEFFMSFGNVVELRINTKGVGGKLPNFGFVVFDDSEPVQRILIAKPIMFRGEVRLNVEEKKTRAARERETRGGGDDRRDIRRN

Acinus(1) = target: T4, Acinus(1) (Homo sapiens, UniProt Q9UKV3)
T4 sequence: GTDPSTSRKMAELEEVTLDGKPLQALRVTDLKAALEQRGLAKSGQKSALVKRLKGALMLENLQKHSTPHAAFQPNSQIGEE

CELF4(3) = CELF4(3) (Homo sapiens, UniProt Q9BZC1)
Chain of CELF4(3) (Q9BZC1 380-486): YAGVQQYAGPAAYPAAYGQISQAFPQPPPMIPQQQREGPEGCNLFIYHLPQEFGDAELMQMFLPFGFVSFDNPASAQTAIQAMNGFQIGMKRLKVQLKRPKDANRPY

Chain of CELF1(3) (Q92879 370-486): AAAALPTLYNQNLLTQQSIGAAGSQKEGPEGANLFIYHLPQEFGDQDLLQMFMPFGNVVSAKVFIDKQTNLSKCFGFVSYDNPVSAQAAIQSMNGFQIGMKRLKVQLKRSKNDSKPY
Chain of CELF1(1-2) (Q92879 1-210): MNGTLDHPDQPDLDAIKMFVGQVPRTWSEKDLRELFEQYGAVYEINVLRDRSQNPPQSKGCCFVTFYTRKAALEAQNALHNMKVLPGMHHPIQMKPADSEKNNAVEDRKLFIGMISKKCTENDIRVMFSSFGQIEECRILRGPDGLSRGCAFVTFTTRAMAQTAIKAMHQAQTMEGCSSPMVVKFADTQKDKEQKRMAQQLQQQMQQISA
Chain of CELF4(1-2) (Q9BZC1 31-250): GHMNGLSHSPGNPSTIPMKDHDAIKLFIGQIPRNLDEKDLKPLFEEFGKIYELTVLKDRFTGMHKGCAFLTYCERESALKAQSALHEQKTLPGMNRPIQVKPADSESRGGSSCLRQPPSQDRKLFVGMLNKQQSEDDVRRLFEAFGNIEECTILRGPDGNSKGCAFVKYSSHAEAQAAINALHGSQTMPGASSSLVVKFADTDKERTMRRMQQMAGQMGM
Chain of CELF2(1-2) (O95319 19-241): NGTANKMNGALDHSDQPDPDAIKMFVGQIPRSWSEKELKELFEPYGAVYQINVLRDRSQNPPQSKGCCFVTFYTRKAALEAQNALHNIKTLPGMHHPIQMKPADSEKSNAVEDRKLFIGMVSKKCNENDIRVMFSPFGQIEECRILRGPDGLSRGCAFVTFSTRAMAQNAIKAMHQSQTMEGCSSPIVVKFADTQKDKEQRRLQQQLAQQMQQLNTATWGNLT
Chain of CELF2(3) (O95319 396-508): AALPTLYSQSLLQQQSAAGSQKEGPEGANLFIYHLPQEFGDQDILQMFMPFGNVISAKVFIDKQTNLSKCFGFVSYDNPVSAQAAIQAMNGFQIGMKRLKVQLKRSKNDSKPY

Sequence	binding signal (CELF2(1-2))	binding signal (CELF4(1-2))	binding signal (BOLL)	binding signal (CELF1(1-2))	binding signal (CELF2(3))	binding signal (CELF1(3))	binding signal (A2BP1)	binding signal (G3BP-2)	binding signal (Acinus(1))	binding signal (CELF4(3))
UAGCUUAUCAGACUGAUGUUGA	21.3 ± 6.6 fluorescence intensity	20.5 ± 0.276 fluorescence intensity	567 ± 57.8 fluorescence intensity	45.6 ± 13.3 fluorescence intensity	1040 ± 177 fluorescence intensity	1160 ± 14.2 fluorescence intensity	2210 ± 93.6 fluorescence intensity	330 ± 22.3 fluorescence intensity		
CAGUGCAAUGAUGAAAGGGCAU	48.3 ± 1.66 fluorescence intensity	68.5 ± 5.81 fluorescence intensity	433.1 ± 0.594 fluorescence intensity	29.4 ± 2.27 fluorescence intensity	1010 ± 110 fluorescence intensity	1043.4 ± 0.00707 fluorescence intensity	3922 ± 30.6 fluorescence intensity	1910 ± 49.7 fluorescence intensity	130 ± 7.88 fluorescence intensity	22.5 ± 0.509 fluorescence intensity
UGAGGUAGUAGGUUGUGUGGUU	156 ± 18.9 fluorescence intensity	241 ± 6.35 fluorescence intensity	986 ± 65.6 fluorescence intensity	32.2 ± 23.1 fluorescence intensity	2850 ± 134 fluorescence intensity	2820 ± 118 fluorescence intensity	3130 ± 57 fluorescence intensity	967 ± 16.3 fluorescence intensity	330 ± 24.8 fluorescence intensity	33.3 ± 4.99 fluorescence intensity
UGAGGUAGUAGGUUGUAUGGUU	79.94 ± 0.219 fluorescence intensity	96 ± 8.15 fluorescence intensity	423 ± 34.1 fluorescence intensity	24.5 ± 18.4 fluorescence intensity	2750 ± 76 fluorescence intensity	2750 ± 97.5 fluorescence intensity	2938 ± 25.1 fluorescence intensity	697 ± 11.7 fluorescence intensity	162 ± 13.3 fluorescence intensity	24.3 ± 1.9 fluorescence intensity
AGAGGUAGUAGGUUGCAUAGUU	63.2 ± 10.6 fluorescence intensity	73.4 ± 2.28 fluorescence intensity	995 ± 54.2 fluorescence intensity	20.1 ± 13.8 fluorescence intensity	2420 ± 70.3 fluorescence intensity	2720 ± 64 fluorescence intensity	4220 ± 134 fluorescence intensity	942 ± 20.8 fluorescence intensity	144 ± 9.49 fluorescence intensity	28.9 ± 2.98 fluorescence intensity
UGAGGUAGUAGGUUGUAUAGUU	29.8 ± 2.19 fluorescence intensity	30.5 ± 1.88 fluorescence intensity	175 ± 17.3 fluorescence intensity		2178 ± 19.2 fluorescence intensity	2270 ± 106 fluorescence intensity	1110 ± 13.1 fluorescence intensity	117 ± 15.5 fluorescence intensity	37 ± 6.58 fluorescence intensity	
